Screening data (PubChem)
Shown are actives, neighbours in structure and some others; about 12% of the full set was active somewhere.
D1 mod – allosteric modulators of human D1 dopamine receptor | HEK293 D1, CRE-luciferase, dopamine EC30 potentiation; actives deviate in either direction | B-score at 10 µM | AID 641 | hit rate 5.9% among 58,000;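 active = luminescence count or its row- and column-corrected plate score outside the 99.7% band of the plate's sample wells, on either side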
PostGolgi ctrl – yeast control strain growth, post-Golgi counter-screen. efflux-deficient yeast background strain, growth absorbance A615, 16 h. inhibition, % at 10 µM. hit rate 5% among 98,000. AID 738
Cav32 inh – human Cav3.2 channel inhibition, primary screen; Cav3.2-expressing cells, Fluo-4 calcium fluorescence FDSS; stronger effect = lower value; B-score at 10 µM; hit rate 4% among 100,000;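 active = single-dose well whose peak fluorescence ratio is a statistical outlier from its plate by either plate-standardised score or position-corrected B-score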
PostGolgi yeast – growth inhibition of a yeast mutant, post-Golgi transport screen. inhibition, % at 10 µM. hit rate 0.9% among 98,000. post-Golgi transport phenotypic cell assay;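 note: yeast cells grown in 1536-well plates; yeast grown about 18 h at 30C before absorbance read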
PLAP activator – human PLAP activation | P05187 | purified PLAP enzyme, luminescent substrate read-out; stronger effect = higher value | activation fold at 20 µM | hit rate 1.2% among 96,000; in the data active = activation fold above about 2
Target sequence (P05187 whole entry, looked up): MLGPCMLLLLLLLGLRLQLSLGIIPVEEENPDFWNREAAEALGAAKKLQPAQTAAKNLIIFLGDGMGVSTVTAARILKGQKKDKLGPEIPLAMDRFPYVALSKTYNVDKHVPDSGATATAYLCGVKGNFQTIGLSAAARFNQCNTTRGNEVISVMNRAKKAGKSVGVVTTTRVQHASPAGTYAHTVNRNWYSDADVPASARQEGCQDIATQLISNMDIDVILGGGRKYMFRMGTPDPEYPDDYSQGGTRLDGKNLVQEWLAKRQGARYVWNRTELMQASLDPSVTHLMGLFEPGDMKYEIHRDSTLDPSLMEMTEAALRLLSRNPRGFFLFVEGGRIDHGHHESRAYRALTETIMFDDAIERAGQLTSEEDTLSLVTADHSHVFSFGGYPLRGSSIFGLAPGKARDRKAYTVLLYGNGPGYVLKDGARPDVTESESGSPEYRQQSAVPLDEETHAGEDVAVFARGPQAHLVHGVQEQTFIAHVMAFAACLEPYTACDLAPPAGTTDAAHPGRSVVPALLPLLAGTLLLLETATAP
DAT uptake mod – modulates human dopamine transporter uptake under cocaine. LLC-PK1 hDAT cells, [14C]-dopamine uptake with cocaine IC80; actives deviate in either direction. B-score at 10 µM. AID 449768. Q01959. hit rate 1.3% among 110,000;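 active = Z score or B-score, a plate-position-corrected score, falls beyond the plate's 99.7% confidence bounds, in either direction; inactive = both scores lie inside the 99.7% bounds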;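 note: scored against the spread of the other compound wells on the same plate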
* marks the source's active call; other numbers are inactive results; nt = no result given. Cut-off read from the data, not from the text of the source, unless noted: active = inhibition above about 30%; inactive = the rest.

SMILES | D1 mod | PostGolgi ctrl | Cav32 inh | PostGolgi yeast | PLAP activator | DAT uptake mod
Cc1ccc(-c2nc(-c3ccccn3)no2)cc1 | -7.59* | 3.0 | -0.711 | 11.6 | 0.9 | 2.22
CN(C)S(=O)(=O)Oc1ccsc1C(=O)Nc1ccc(Cl)c(Cl)c1 | nt | 44.8* | 0.458 | -2.7 | 0.9 | -0.892
Clc1ccc(Cn2cc(/C=N/n3cnnc3)c3ccccc32)cc1 | -1.12 | 42.3* | 0.181 | -4.0 | 1.2 | 1.13
CCOCCCNC(=O)COc1ccc(OC)cc1 | nt | -6.1 | nt | -9.7 | 0.9 | nt
c1ccc(CNc2ncnc3c2cnn3Cc2ccccc2)cc1 | nt | nt | -3.07 | nt | nt | 1
Cc1cc(O)c(C(C)C)cc1NC(=O)c1ccc(Cl)cc1 | nt | 9.7 | -6.28* | -2.4 | 0.9 | -0.0472
CCc1n[nH]c2c1/C(=N\O)CC(C)(C)C2 | 1.24 | 2.0 | 0.36 | 98.2* | 1.1 | 0.882
CCOC(=O)c1ccccc1NC(=O)CSc1nnnn1C1CCCCC1 | 0.0604 | 18.9 | -3.7 | 14.5 | 0.9 | -0.302
CCOC(=O)c1sc(Nc2ccc(C)cc2C)nc1C | nt | 52.0* | -3 | 4.1 | 0.9 | 0.283
CC(=O)C1=C(C)NC(C)=C(C(C)=O)C1c1ccc(-c2ccccc2Cl)o1 | -1.16 | 5.9 | -5.56* | -5.0 | 1 | 1.38
Cc1ccccc1Cn1c(=O)c2c(nc3n2CCN3Cc2ccco2)n(C)c1=O | 0.0584 | nt | nt | nt | nt | nt
Oc1ccc2ccccc2c1/C=N/Nc1nnc(-c2ncc[nH]2)c2ccccc12 | nt | 39.0* | -2.1 | 9.3 | 1.4 | 0.964
COc1cc(C2C(C#N)=C(N)OC3=C2C(=O)CC(C)(C)C3)ccc1OC(=O)N1CCOCC1 (stereo not drawn) | -0.648 | 32.9* | 1.32 | 0.5 | 1.3 | 0.312
CCCc1ccc(Oc2cn[nH]c2-c2ccc(O)c(C)c2O)cc1 | 0.00315 | 91.8* | -2.66 | 80.2* | 2.2* | 0.778
CCOc1ccc(OCc2ccc(C(=O)O)o2)cc1 | -5.11* | -2.5 | 0.0386 | 0.7 | 1.2 | -0.763
CC(C)(C)n1ncc2c(=O)n(CC(=O)N3CCN(c4ccccc4)CC3)cnc21 | 0.402 | 8.8 | -0.414 | 1.0 | 0.9 | -0.188
Cc1ccc(CN(C(=O)C(F)(F)F)C(C(=O)NC2CCCCC2)c2ccco2)cc1 (stereo not drawn) | nt | nt | -5.39* | nt | nt | -0.392
CCN(CC)c1nc2c(s1)C(=O)CC(C)(C)C2 | nt | 3.8 | -0.0916 | 1.8 | 0.9 | 0.0434
COc1cccc(Nc2nc(-c3sc(N)nc3C)cs2)c1 | -0.182 | 8.8 | 1.01 | 2.5 | 0.9 | 2.21*
CN(c1ccc(C(=O)NCCc2ccccc2)cc1)S(C)(=O)=O | nt | 13.0 | -1.14 | 2.4 | 0.8 | -0.773
c1ccc(OCc2nn3c(-c4cccnc4)nnc3s2)cc1 | nt | nt | 1.12 | nt | 0.9 | 1.18
CCCOc1ccc(S(=O)(=O)n2cc(Br)c(=O)[nH]c2=O)cc1 | nt | 42.0* | -0.196 | 6.4 | 1.2 | -1.23
CCOC(=O)c1c(NC(=O)CSc2nnnn2C)sc(C)c1-c1ccc(C)cc1 | -0.767 | 27.2 | -4.46* | 9.6 | 1.7 | 0.153
O=C(c1ccc(Cl)c(Cl)c1)N1CCC(=O)N(C(COCc2ccccc2)Cc2ccccc2)CC1 (stereo not drawn) | nt | nt | -5* | nt | nt | 1.16
O/N=C/c1cc(Cl)ccc1OCc1cccc2ccccc12 | nt | 60.5* | -1.91 | 24.4 | 0.5 | -0.418
SMILES | D1 mod | PostGolgi ctrl | Cav32 inh | PostGolgi yeast | PLAP activator | DAT uptake mod
CCOC(=O)c1[nH]c2cc(OC)c(OC)cc2c1NC(=O)CN1CCN(c2ccc(OC)cc2)C(C)C1 (stereo not drawn) | nt | 16.1 | -5.4* | 12.1 | 1.9 | 1.09
CCC(C)Nc1nc2c(c(=O)n(C)c(=O)n2C)n1Cc1ccc(F)cc1 (stereo not drawn) | 2.23 | 35.4* | 0.266 | -6.8 | 1 | 0.887
COc1ccccc1NC(=O)N1CCCC1C(=O)NCc1ccc2c(c1)OCO2 (stereo not drawn) | nt | -8.2 | 1.47 | -3.7 | 1.1 | -1.46
O=C(Nc1ccc(-c2nc3cccnc3s2)cc1)c1ccco1 | -5.01* | 4.2 | -0.343 | 1.3 | 1.1 | 0.0965
CCOC(=O)Cc1csc(NC(=O)CSc2nnnn2-c2ccc(CC)cc2)n1 | -0.531 | 8.0 | -5.41* | -1.7 | 1.5 | -0.52
CCOc1cc(-c2ccccc2)nc(N)n1 | 8.15* | -2.5 | -0.0283 | 0.0 | 1.2 | 1.33
CCOC(=O)c1[nH]c2ccc(OC)cc2c1NC(=O)CCN1CCC(C)CC1 | -0.53 | 1.9 | 0.145 | 11.6 | 1.4 | -0.485
CN1CCc2c(sc3c2c(=O)n(-c2ccccc2)c2n[nH]c(=S)n32)C1 | nt | 4.5 | 2.52 | 2.3 | 0.9 | -1.25
CCn1c(SCC(=O)NCC(=O)Nc2ccc(F)cc2)nnc1-c1ccncc1 | nt | 34.7* | 0.505 | -1.6 | 1 | -1.2
CCOC(=O)CNC(=O)CSc1nnc(Cn2cnc3ccccc32)n1C | 0.13 | 8.2 | -0.407 | 1.0 | 1.1 | -0.347
CCOC(=O)c1cc(NC(=O)N2CCCCC2)c(C)nc1C | nt | 4.1 | 0.00187 | 1.0 | 0.8 | -0.209
CCCCn1c(CN(C)Cc2ccccc2)nc2c1c(=O)n(C)c(=O)n2C | -0.111 | 24.0 | -2.57 | -0.4 | 1.7 | 0.124
COc1cc(C)c(C(=O)Oc2cc(C)c(C(=O)O)c(O)c2C)c(OC)c1C | nt | nt | -4.36* | nt | nt | -2
O=C(Cn1cnc2c(nnn2Cc2ccccc2F)c1=O)NCc1ccco1 | -0.448 | -3.0 | nt | -4.2 | 1 | nt
Nc1c(N2CCCC2)cc(Cl)c2nonc12 | 0.0259 | 4.2 | -0.808 | -2.8 | 0.7 | -2.18
CC(NC(=O)c1ccccc1)C(c1cccs1)N1CCOCC1 (stereo not drawn) | nt | -0.3 | -0.491 | -6.2 | 0.9 | 0.277
COc1ccc(NC(=O)CCN2CCN(S(=O)(=O)c3ccc(Cl)cc3)CC2)cc1 | nt | -5.0 | 0.00985 | -6.3 | 1.5 | 1.02
CC(C)Cn1c(-c2ccccc2)nc2ccccc2c1=O | nt | 0.7 | -0.231 | 4.6 | 0.9 | -0.389
CC(=O)Nc1ccc(-c2nnc(SCC(=O)Nc3ccc4c(c3)oc3ccccc34)n2C)cc1 | nt | 4.7 | 0.561 | -6.4 | 1.2 | 0.0238
O=C(OCC(=O)N1CCN(C(=O)c2ccco2)CC1)c1ccccc1C(=O)c1ccc(Cl)cc1 | 0.0176 | 0.3 | 0.436 | -7.7 | 1.2 | 0.161
COc1ccccc1N1CCN(C(=O)c2ccccc2Oc2ccccc2)CC1 | 0.895 | 8.3 | -4.73* | -0.2 | 1.6 | 0.0172
Cc1cc(S(=O)(=O)NCCN(C)C)c(C)s1 | -0.544 | 3.5 | 0.758 | 3.4 | 1.2 | 0.224
CCOC(=O)CSc1nnc(CNc2ccccc2Cl)n1-c1ccccc1 | -0.0219 | 11.3 | -3 | 6.3 | 1.2 | -1.36
C#Cc1ccc([C@H]2C=C(C(=O)N3CCOCC3)O[C@@H](OCC)[C@@H]2CCCO)cc1 | nt | nt | 1.39 | nt | nt | 0.169
COC(=O)c1cccc(NS(=O)(=O)c2cccs2)c1C | 0.147 | 11.8 | 0.891 | -9.2 | 1 | 1.7
SMILES | D1 mod | PostGolgi ctrl | Cav32 inh | PostGolgi yeast | PLAP activator | DAT uptake mod
COc1ccc(NC(=O)COC(=O)c2c3c(nc4ccccc24)CCCC3)cc1Cl | nt | 79.1* | -1.78 | 48.6* | 1.2 | -1.25
CC1(C)NC(=O)N(CNc2cc(Cl)ccc2Cl)C1=O | -1.18 | 10.4 | 1.59 | 6.2 | 1 | 0.355
O=c1[nH]c(N2CCOCC2)nc2c1CCCC2 | -0.242 | -1.4 | 0.591 | -5.2 | 0.9 | 0.0659
O=C(Nc1ccccc1)C1Cc2ccccc2CN1C(=O)c1ccco1 (stereo not drawn) | nt | 0.1 | 0.865 | -3.5 | 0.9 | 0.0116
CC(Oc1ccc(Cl)cc1Cl)c1nc(-c2ccc(NC(=O)c3ccco3)cc2)no1 (stereo not drawn) | nt | 26.4 | -1.67 | -6.5 | 1 | 0.659
CC1(C(=O)N(c2ccccc2)C(C(=O)NC2CCCC2)c2ccccn2)CC(=O)N=C2C=CC=CN21 (stereo not drawn) | 0.00952 | 0.8 | -1.38 | 1.1 | 1.3 | -0.89
